Pf apPOL inh – Pf-apPOL inhibitors, biochemical, fluorescence. 210,000 tested, 0.25% active. Recombinant Pf-apPOL, molecular beacon fluorescence, 1.5 h. Plasmodium falciparum apicoplast DNA polymerase (apPOL). inhibition, % at 10 µM
mHTT CaM bind – mutant huntingtin-calmodulin interaction inhibitors – biochemical, AlphaScreen, primary screen; AlphaScreen His-mHTT/GST-CaM binding, luminescence; P42858; 190,000 tested, 3.6% active; inhibition, % at 15 µM;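 further: 0% = both proteins with DMSO and 100% = one protein alone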
The depositor's hits bear a star. Shown is part of a subset that was picked to be rich in hits. No stated cut-off is given here; in the data, active means inhibition above about 50%; inactive means the rest.

How did O=C(Cn1[nH]c2c(cnc3ccc(Cl)cc32)c1=O)Nc1cccc(F)c1 do in these assays?
Pf apPOL inh: -4; mHTT CaM bind: 90*

What do the screens show for `CC(O)Cn1c2ccccc2c2cc(Cl)ccc21` (stereo unspecified)?
Pf apPOL inh: 9; mHTT CaM bind: 19

How did c1cc(-c2noc(COC3CCCN(Cc4ccsc4)C3)n2)ccn1 (stereo unspecified) do in these assays?
Pf apPOL inh: -6; mHTT CaM bind: -12

What do the screens show for `Cc1ccccc1NC(=O)C1C(C(=O)O)C2C=CC1C21CC1` (stereo unspecified)?
Pf apPOL inh: -7; mHTT CaM bind: 0

How did CCCCN1CCc2nc(Nc3ccc(OC)cc3)ncc2C1 do in these assays?
Pf apPOL inh: -4; mHTT CaM bind: 52*

Results for COc1cccc(C2=CC(c3ccc(OC)cc3OC)n3ncnc3N2)c1 (stereo unspecified) ?
Pf apPOL inh: -9; mHTT CaM bind: 22

Results for COc1cc(/C=C2/C(=O)N(c3ccccc3)N=C2C)cc(Br)c1O ?
Pf apPOL inh: 7; mHTT CaM bind: 55*

How did CCc1ccc(NC(=O)c2noc3c2CC(C)CC3)cc1 (stereo unspecified) do in these assays?
Pf apPOL inh: 4; mHTT CaM bind: -3

How did Cc1ccccc1Cc1c(C)nc2c(C(=O)NCCc3ccccc3)cnn2c1C do in these assays?
Pf apPOL inh: -5; mHTT CaM bind: 51*

What do the screens show for `C=CCNc1nc(-c2ccncc2)cs1`?
Pf apPOL inh: -4; mHTT CaM bind: -1

How did CN(CC(=O)N1N=C(c2ccc(F)cc2)CC1c1ccc(F)cc1)C(=O)C1CC1 (stereo unspecified) do in these assays?
Pf apPOL inh: -1; mHTT CaM bind: 22

What do the screens show for `COCCNC(=O)NCCC1CCN(S(=O)(=O)c2ccc(C)cc2)CC1`?
Pf apPOL inh: 3; mHTT CaM bind: 55*

How did CCN1CCN(C(=O)c2ccc3c(c2)OCO3)CC1 do in these assays?
Pf apPOL inh: -6; mHTT CaM bind: 2

What do the screens show for `COc1cc(N2CN=c3s/c(=C\c4ccccc4)c(=O)n3C2)cc(OC)c1OC`?
Pf apPOL inh: -8; mHTT CaM bind: 35

Results for COC(=O)CNC(=O)N1CC2CCCN2c2ccccc21 (stereo unspecified) ?
Pf apPOL inh: 0; mHTT CaM bind: 8

Results for COc1ccc(NC(=O)c2cnn3c2NC(c2cccs2)CC3C(F)(F)F)cc1OC (stereo unspecified) ?
Pf apPOL inh: 0; mHTT CaM bind: 29

What do the screens show for `O=C(Nc1nc2n(n1)C(c1ccccc1)C=C(c1ccccc1)N2)c1ccco1` (stereo unspecified)?
Pf apPOL inh: -7; mHTT CaM bind: 67*

Results for O=S(=O)(NCc1ccccn1)c1ccc(Oc2ccccc2Cl)cc1 ?
Pf apPOL inh: -4; mHTT CaM bind: -10

How did O=C(c1ccoc1)N1CCCC2(C1)Nc1ccccc1NC2=NCc1ccccc1 (stereo unspecified) do in these assays?
Pf apPOL inh: 4; mHTT CaM bind: 100*

Results for CCCS(=O)(=O)C(C#N)=CNc1ccccn1 ?
Pf apPOL inh: -8

Results for COc1ccc(CNc2ccc(C)c(C)c2)c(OC)c1 ?
Pf apPOL inh: -5; mHTT CaM bind: 58*

How did COc1cc(C2Oc3ccccc3C3CC(c4ccccc4)=NN32)cc(OC)c1OC (stereo unspecified) do in these assays?
mHTT CaM bind: -5

How did Cc1cccc(NC(=O)N2CCc3c(c(COCc4ccccc4)nn3C)C2)c1 do in these assays?
Pf apPOL inh: -4; mHTT CaM bind: 25

Results for CCCN1C(=O)Cc2cc(C(=O)N3CCN(c4ccc(C)cc4)CC3)ccc21 ?
Pf apPOL inh: -5; mHTT CaM bind: 38

Results for O=C1C=CC(=NS(=O)(=O)c2ccc(F)cc2)c2ccccc21 ?
Pf apPOL inh: -4; mHTT CaM bind: 100*

What do the screens show for `CC1CCC(NC(=O)c2ccc(Cn3cncn3)cc2)CC1` (stereo unspecified)?
Pf apPOL inh: -3; mHTT CaM bind: -2

What do the screens show for `Cc1ccc2c(c1)c(=O)c(C(=O)O)cn2C`?
Pf apPOL inh: -3; mHTT CaM bind: -5

Results for COc1cc(C2=NOC(C(=O)Nc3ccc4c(c3)OCO4)C2)cc(OC)c1OC (stereo unspecified) ?
Pf apPOL inh: -5; mHTT CaM bind: 60*

What do the screens show for `COc1ccccc1N1CCN(CC(O)COc2ccccc2C(C)(C)C)CC1` (stereo unspecified)?
Pf apPOL inh: -2; mHTT CaM bind: 19

How did CCc1ccc(NC(=O)CN2N=NC3C(=O)N(c4ccc(F)cc4)C(=O)C32)cc1 (stereo unspecified) do in these assays?
Pf apPOL inh: -2; mHTT CaM bind: 4
